For 87 molecules, inhibition results are on record in PubChem BioAssay AID2717 (Broad Institute, 2010).

A word on the inhibition: it is the change of the read-out against control, counted positive when it falls.

SMILES strings stand for the structures. “And” between values parts separate entries of the source, which are not always exact repeats. Equal values may be shown once. The campaign covered roughly 300,000 compounds. About 3,200 (1.1%) were called active. This is one part of a sample in which actives are shown more often than they occur. Values without a mark were called inactive. No stated cut-off is given here; in the data, active means inhibition above about 75%; inconclusive means no clear call, values can overlap the other calls; inactive means below that; tested in HMLE shEcad cells.

The test can be described thus: growth suppression of cancer stem-like cells – cell-based, luminescence, primary screen (AID 2717). Conditions: cancer stem cell-like cells viability, at 7.5 µM, stronger effect = higher value.
Turning to `O=C1N[C@@H](c2ccccc2)COC(=O)[C@H](Cc2ccc(F)cc2)C/C=C\C[C@@H]1CC(=O)N(CCO)Cc1ccccc1`, the inhibition is 9.15%.

Take `Fc1ccc(/C=N/Nc2nc(-c3cccnc3)nc3ccccc23)cc1`: the inhibition was 5.78%. For the molecule `CCOC(=O)C1CCN(C(=O)CN2C(=O)NC(C)(c3ccc4cc(OC)ccc4c3)C2=O)CC1` (configuration not stated), the inhibition is -9.85%. Regarding `O=C(O)CSc1c2c(nc3cc(C(=O)Nc4cccc(C(F)(F)F)c4)ccc13)CCCC2`, the inhibition was 14.3%. In the case of `COC(=O)N/N=C/c1cn(CCCOc2ccc(C)cc2)c2ccccc12`, the inhibition was 25.8%.

For the molecule `O=C(COc1cccnc1[N+](=O)[O-])Nc1ccc(Cl)cc1F`, the inhibition was -1.01%. For the molecule `COc1cccc2sc(NNC(=O)c3nc4ccccc4s3)nc12`, the inhibition was 103% (active). For `CCc1c(C)sc(NC(=O)c2ccc(Br)o2)c1C(=O)OC` the value was 28.8%; for `Cc1ccc(N2C(=O)C3C4C=CC(CC4)C3C2=O)cc1Cl` (configuration not stated), 51.3%; for `CCN(C(=O)COC(=O)c1ccccc1O)c1cccc2ccccc12`, -18.3%. Regarding `CC1(C)CC(=O)c2ccc(O)cc2O1`, the inhibition was 2.93%. Then `O=c1c(-c2ccccc2)coc2cc(O)ccc12`, with 0.886%; and `COc1cc(/C=N/O)cc(Br)c1OCc1cccc(Cl)c1`, with 80.5% (active). Then `CCOC(=O)N1CCN(C(=O)c2ccc(S(=O)(=O)Nc3cccc(C(F)(F)F)c3)cc2)CC1`, with 8.22%; and `COCCN(CCOC)S(=O)(=O)NC[C@H]1O[C@@H](n2cnc3c(N)ncnc32)[C@H](O)[C@@H]1O`, with 2.3%; and `CCOC(=O)CSC1=C(C#N)C(c2sccc2C)CC(=O)N1` (configuration not stated), with 78.4% (active).

On to `CN(CC(=O)NCCc1ccc(S(N)(=O)=O)cc1)CC(=O)Nc1ccc(Cl)cc1`, for which the inhibition was -12.5%. Then `Cc1ccc(C)c(S(=O)(=O)N2CCN(C(=O)Nc3ccccc3)CC2)c1`, with -18.4%; and `CCOC(=O)[C@@H]1[C@H]2COc3ccc(Br)cc3[C@H]2N2C(=O)N(c3ccc(C)cc3)C(=O)[C@@]12C`, with -5.83%; and `NC1=NC(=O)C(Cc2cccc(Cl)c2Cl)S1` (configuration not stated), with 14.4%. Then `COCCCNC(=O)CC1C[C@H](C(=O)N2CCCCC2)[C@@]2(CCc3ccccc3)c3[nH]c4ccccc4c3CCN2C1=O` (some centres not stated), with -19.5%. For `O=C(NCC#CCSc1nnc(-c2cccc3ccccc23)o1)c1cccs1` the value was 44.4%; for `COc1cccc(/C=C/c2ccc3ccccc3n2)c1OC(C)=O`, 104% (active); for `CCN(CC)C(=O)c1nc[nH]c1C(=O)N(C)Cc1ccccc1`, -14.8%.

In the case of `CC(C)c1ccccc1OCC(O)CN(CC(O)COc1cccc2ccccc12)C(C)C` (configuration not stated), the inhibition was 102% (active).

Regarding `COc1cccc(CNc2nc3nc4c(c(=O)n3[nH]2)CCC4)c1`, the inhibition was -11.3%.

With `c1ccc(-c2ccccc2OCCN2CCCCC2)cc1`, the inhibition is 0.336%. For `Cc1nnsc1C(=O)N/N=C/c1ccccc1Cl` the value was -13.9%. For `Cc1c(Cl)c([N+](=O)[O-])nn1Cc1ccc(C(=O)N/N=C\c2cc(Cl)ccc2O)o1` the value was 106% (active). Then `C=C(C)COc1ccc(-c2n[nH]c(C)c2-c2ccccc2)c(O)c1`, with -11.5%; and `CN(c1ccccc1)S(=O)(=O)c1ccc(C(=O)N2CCN(c3ccccc3Cl)CC2)cc1`, with -0.098%. Regarding `O=C(CCc1nc(-c2ccccc2)no1)Nc1cccc(C(=O)NC2CC2)c1`, the inhibition is 1.1%. Take `C=CC[C@@H](CC(=O)N[C@H](CO)Cc1ccccc1)C(=O)N[C@H](C)COC(=O)[C@@H](CC=C)Cc1ccc(F)cc1`: the inhibition was -14.7%. `S=c1[nH]nc(-c2cc(-c3ccccc3)n[nH]2)n1/N=C/c1c2ccccc2cc2ccccc12`: the inhibition was 48%. Take `CNC[C@@H]1Oc2c(NS(C)(=O)=O)cccc2C(=O)N([C@@H](C)CO)C[C@H]1C`: the inhibition is -11.8%. On to `Cc1cc(C)c[n+](-c2nc3ccccc3nc2[N-]S(=O)(=O)c2cccs2)c1`, for which the inhibition was -12.3%. For `C[C@]12C=CC(=O)C=C1CC[C@@H]1[C@@H]2C(=O)C[C@@]2(C)[C@H]1CC[C@]2(O)C(=O)CO` the value was -3.96% and -10.9%; for `CC(=O)C12CC(C)=C(C)CC1CC1C3CCC4=CC(=O)CCC4(C)C3CCC12C` (configuration not stated), 76.7% (active); for `CC1(C)C2CC[C@]3(C)C(CC=C4[C@@H]5C[C@@](C)(CO)CC[C@]5(C(=O)O)CC[C@]43C)[C@@]2(C)CC[C@@H]1O` (some centres not stated), -8.25%.

Regarding `O=C(CCCOc1ccccc1)NNC(=O)c1ccc(Cl)cc1`, the inhibition was -7.46%. Take `COc1ccc(C2CC(c3cccs3)=NN2c2ccccc2)cc1` (configuration not stated): the inhibition was 4.92%. For `COc1cccc(NC(=O)COC(=O)c2ccc3ccccc3n2)c1` the value was -12.4%; for `O=C(Nc1ccccc1Cl)/C(Cl)=C(\Cl)S(=O)c1ccccc1` (configuration not stated), 145% (active). For `Cc1nnsc1C(=O)Nc1cccc(Cl)c1C` the value was 4.62%; for `O=C(CC1Nc2ccccc2NC1=O)Nc1ccccc1` (configuration not stated), 100% (active). Turning to `CCSc1nnc(NC(=O)c2ccc(C)cc2)s1`, the inhibition was 15.4%.

As to `Cc1cccc(-c2nc(Nc3ccc(O)cc3)c3ccccc3n2)c1`, the inhibition was 94% (active). On to `CN=C(Nc1cccc(S(=O)(=O)N2CCOCC2)c1)c1ccccc1`, for which the inhibition was -5.3%. Then `COc1cc2c(cc1O)[C@H](Cc1ccc(Oc3cc(C[C@@H]4NCCc5cc(OC)c(O)cc54)ccc3O)cc1)NCC2`, with 9.97%; and `CC(OC(=O)c1ccc([N+](=O)[O-])cc1)C(=O)NCC1CCCCC1` (configuration not stated), with -10.2%; and `Cc1ccc2c(c1)c1ncn(CCC3=CCCCC3)c(=O)c1n2C`, with 79.2% (active). For `Cc1ccc(-c2nc3ccccc3[nH]2)cc1NC(=O)c1sc2ccccc2c1Cl` the value was 6.88%; for `CCN(c1ccccc1)S(=O)(=O)c1cccc(C(=O)NCc2ccccc2CN2CCOCC2)c1`, -15.2%. In the case of `Cc1c(NC(=O)C(C)OC(=O)c2ccccc2O)c(=O)n(-c2ccccc2)n1C` (configuration not stated), the inhibition is -18.3%. For `CCN(CC)S(=O)(=O)c1ccc(N2CCOCC2)c(NC(=O)C(C)Oc2ccc(F)cc2)c1` (configuration not stated), the inhibition is -11.2%. On to `CCN1/C(=C\c2ccc3ccccc3[n+]2CC)Sc2cc(C)ccc21`, for which the inhibition is 89.1% (active). Then `O=C(COCc1cc(-c2ccc3c(c2)OCO3)on1)N1CCN(c2cccc(Cl)c2)CC1`, with 36.2%; and `CCOC(=O)/C(C#N)=C/c1cn(CCC(=O)O)nc1-c1ccc(Br)cc1`, with -7.96%; and `CCN(CC(=O)Nc1c(F)cccc1F)C(=O)c1ccc(-c2ccc(C(C)=O)cc2)o1`, with -4.76%.

As for `Cc1ccsc1C(=O)OCC(=O)NCCc1ccccc1`, the inhibition was 12.1%. Then `Cc1cc(C)n(-c2c(F)c(F)c(COC(=O)c3ccccc3)c(F)c2F)n1`, with 3.98%; and `O=C(COc1ccc(Br)cc1F)NCC1(N2CCCCC2)CCCCC1`, with 1.3%. Take `C/C(=N\NC(=S)NCc1ccccc1)c1ccc(Cl)cc1`: the inhibition was 41.6%. Then `CC1CCCCC1NCC(=O)Nc1ccccc1C(=O)Nc1ccccc1` (configuration not stated), with -14.1%. Regarding `Cc1ccc(C2CC(=O)NC(SCC(=O)OCc3ccccc3)=C2C#N)o1` (configuration not stated), the inhibition is 61.5%. As to `COc1ccc(S(=O)(=O)N2CCN(C(C)C(=O)Nc3ccc(C(C)C)cc3)CC2)cc1` (configuration not stated), the inhibition is -10.6%. For `O=c1c2ccccc2nc2n1C1(CCCCC1)Cc1ccccc1-2`, the inhibition was 76.3% (active).

For the molecule `Cc1cccc(-n2ncc(Cl)c(Cl)c2=O)c1`, the inhibition was 138% (active). Consider `O=C(CC1NCCNC1=O)Nc1ccc(Oc2ccccc2)cc1` (configuration not stated), for which the inhibition is 52.9%. Consider `O=C(NNS(=O)(=O)c1c(F)cc(F)c(Cl)c1F)C12CC3CC(CC(C3)C1)C2`, for which the inhibition was -12.7%. Then `Cc1ccccc1NC(=O)CSC(=O)c1ccccc1`, with -3.3%; and `CC1CN(C(=O)c2ccc([N+](=O)[O-])s2)CC(C)O1` (configuration not stated), with 0.926%; and `COc1ccc(Cl)cc1NC(=O)COC(=O)c1ccc(Br)o1`, with 0.173%. Then `Cc1ccc(Br)c(NS(=O)(=O)c2cccc(C(=O)N3CCNC(=O)C3)c2)c1`, with -15.2%; and `CCC(=O)NC(Nc1nc2ccc(C)cc2s1)(C(=O)OC)C(F)(F)F` (configuration not stated), with 6%. Then `CSc1ncc(Cl)c(C(=O)Nc2cc(C)ccc2C)n1`, with 4.07%; and `CSc1nnc(NC(=O)c2nc(S(=O)(=O)Cc3ccc(C)cc3)ncc2Cl)s1`, with 104% (active); and `Cc1ccc(S(=O)(=O)N2CCCCC2)cc1NC(=O)CCNC(=O)c1ccccc1`, with -6.19%. Regarding `CCc1nc2sc(C(=O)O)c(N)c2c2c1CCCC2`, the inhibition is 5.22%. For `COc1cccc(/C=N/Nc2cc(C)nc(-c3ccccc3O)n2)c1O` the value was 12.2%; for `Cc1cc(NC(=O)CSc2ncc(C(F)(F)F)cc2Cl)no1`, -11.1%. With `COc1ccc(/C=C/C(=O)Nc2ccc(C34CC5CC(CC(O)(C5)C3)C4)cc2)cc1OC`, the inhibition is 91% (active). Consider `CCCC(CNC(=O)COC(=O)C1=NNC(=O)CC1)c1ccc(Cl)cc1Cl` (configuration not stated), for which the inhibition was -14.7%. Turning to `Cc1ccc2c(CN3CCN(S(=O)(=O)c4ccccc4C(F)(F)F)CC3)cc(=O)oc2c1`, the inhibition was 0.831%. `O=C(NC1C2CC3CC(C2)CC1C3)c1ccc(N2CCNCC2)c([N+](=O)[O-])c1` (configuration not stated): the inhibition is 52.3%. With `C=CC[C@@H](CC(=O)N[C@@H](CO)Cc1ccccc1)C(=O)NCCOC(=O)[C@@H](CC=C)CC(=O)OC(C)(C)C`, the inhibition is -6.46%. Take `O=C(CCNC(=O)c1ccc(Br)cc1)NCC(c1ccco1)N1CCCCC1` (configuration not stated): the inhibition was -10.9%.
